This is an account of results in PubChem BioAssay (EPA / NIEHS).

Activity calls are given as the source filed them. Rule for the calls: active = hit-call score of the fitted dose curve at least 0.9, where 1 is the maximum; inactive = score below 0.9.

What all share (details): mRNA level, 48 h; actives raise or lower the signal
Read-out in assay [1]: Tumor necrosis factor receptor superfamily member 6 (Homo sapiens) (UniProt P25445)
The experiment in a line: LTEA_HepaRG_FAS: Life Technologies and Expression Analysis (LTEA) Assay for Fas cell surface death receptor (FAS) using HepaRG (AID 2283447). An outline of the steps:
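Differentiated human HepaRG cells, pre-cultured 48 h, were exposed in duplicate for 48 h to 8-point half-log concentrations (top 100 uM, 0.5% DMSO) in serum-free induction medium; FAS mRNA measured by qRT-PCR, normalized to ACTB/GAPDH/POLR2A, bidirectional fit versus DMSO.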

Read-out in assay [2]: Fatty acid synthase (Homo sapiens) (UniProt P49327)
The experiment in a line: LTEA_HepaRG_FASN: Life Technologies and Expression Analysis (LTEA) Assay for Fatty Acid Synthase (FASN) using HepaRG (AID 2283448). The essentials: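 Transcript-level assay: HepaRG liver cells are treated for 48 h across an eight-point range topping at 100 uM, and FASN mRNA, normalized to three housekeeping genes, is compared with DMSO controls in both directions.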

Read-out in assay [3]: Cyclin D2 (CCND2), CCND2 (gene 894)
The experiment in a line: LTEA_HepaRG_CCND2: Life Technologies and Expression Analysis (LTEA) Assay for Cyclin D2 (CCND2) using HepaRG (AID 2283449).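 Note: CCND2 transcript measured by TaqMan qRT-PCR and normalised to three housekeeping genes.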 An outline of the steps:
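Differentiated human HepaRG cells were exposed for 48 h in serum-free induction medium to eight half-log concentrations topping at 100 uM (0.5% DMSO vehicle). CCND2 mRNA was quantified by TaqMan qRT-PCR, normalised to ACTB, GAPDH and POLR2A, and fitted bidirectionally against DMSO.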

Read-out in assay [4]: Cyclin Dependent Kinase Inhibitor 1A (CDKN1A), CDKN1A (gene 1026)
The experiment in a line: LTEA_HepaRG_CDKN1A: Life Technologies and Expression Analysis (LTEA) Assay for Cyclin Dependent Kinase Inhibitor 1A (CDKN1A) using HepaRG (AID 2283450). The essentials: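 HepaRG, 48 h dosing, 8-pt half-log series from 100 uM top, 0.5% DMSO vehicle, duplicates. Readout: TaqMan qRT-PCR of CDKN1A transcript, housekeeping-normalized (ACTB, GAPDH, POLR2A). Up/down curve fit relative to DMSO.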

Read-out in assay [5]: Cyclin D1 (CCND1), CCND1 (gene 595)
The experiment in a line: LTEA_HepaRG_CCND1: Life Technologies and Expression Analysis (LTEA) Assay for Cyclin D1 (CCND1) using HepaRG (AID 2283451).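 For AC50: TaqMan qRT-PCR transcript level normalised to ACTB GAPDH and POLR2A housekeeping genes.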 The essentials:
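qRT-PCR (Fluidigm 96.96 array) read-out of transcript level, housekeeping-normalized (ACTB/GAPDH/POLR2A). HepaRG cells, 48 h chemical exposure, 8-point half-log series from 100 uM, 0.5% DMSO vehicle; gain or loss relative to DMSO baseline.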

Read-out in assay [6]: catalase (CAT), CAT (gene 847)
The experiment in a line: LTEA_HepaRG_CAT: Life Technologies and Expression Analysis (LTEA) Assay for catalase (CAT) using HepaRG (AID 2283452). The essentials:
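Differentiated HepaRG cells in serum-free induction medium were dosed 48 h in duplicate, eight half-log concentrations from 100 uM in 0.5% DMSO. Transcript measured by TaqMan qRT-PCR, normalised to ACTB/GAPDH/POLR2A, fitted bidirectionally against DMSO.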

Read-out in assay [7]: flavin-containing dimethylaniline monooxygenases 3 (FMO3), FMO3 (gene 2328)
The experiment in a line: LTEA_HepaRG_FMO3: Life Technologies and Expression Analysis (LTEA) Assay for flavin-containing dimethylaniline monooxygenases 3 (FMO3) using HepaRG (AID 2283453). The essentials: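 HepaRG, 48 h exposure, 8-pt half-log series from 100 uM, 0.5% DMSO vehicle, duplicates; FMO3 transcript by Fluidigm TaqMan qRT-PCR, housekeeping-normalized; gain/loss fit vs DMSO.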

Read-out in assay [8]: Cytochrome P450 (CYP1A1), CYP1A1 (gene 1543)
The experiment in a line: LTEA_HepaRG_CYP1A1: Life Technologies and Expression Analysis (LTEA) Assay for Cytochrome P450 (CYP1A1) using HepaRG (AID 2283454). An outline of the steps: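 qRT-PCR read-out: CYP1A1 transcript normalized to three housekeeping genes, fitted bidirectionally against 0.5% DMSO vehicle baseline. Human HepaRG cells, 48 h chemical exposure, 8-point half-log series topping at 100 uM.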

Read-out in assay [9]: CFLAR gene, CFLAR (gene 8837)
The experiment in a line: LTEA_HepaRG_CFLAR: Life Technologies and Expression Analysis (LTEA) Assay for CFLAR gene using HepaRG (AID 2283455). The essentials: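 HepaRG cells were plated for 48 h, switched to serum-free induction medium, then exposed in duplicate for 48 h to 8 concentrations (top 100 uM, half-log steps, 0.5% DMSO). CFLAR mRNA was measured by qRT-PCR, normalized to ACTB, GAPDH and POLR2A.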

Read-out in assay [10]: Forkhead box O1 (FOXO1), FOXO1 (gene 2308)
The experiment in a line: LTEA_HepaRG_FOXO1: Life Technologies and Expression Analysis (LTEA) Assay for Forkhead box O1 (FOXO1) using HepaRG (AID 2283456). An outline of the steps:
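Differentiated human HepaRG cells in serum-free induction medium were exposed in duplicate for 48 h to eight half-log concentrations (top 100 uM, 0.5% DMSO). FOXO1 mRNA was measured by TaqMan qRT-PCR, normalised to ACTB, GAPDH and POLR2A, and fitted bidirectionally against DMSO.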

Read-out in assay [11]: growth arrest and DNA damage 45 (GADD45A), GADD45A (gene 1647)
The experiment in a line: LTEA_HepaRG_GADD45A: Life Technologies and Expression Analysis (LTEA) Assay for growth arrest and DNA damage 45 (GADD45A) using HepaRG (AID 2283458). An outline of the steps: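 Human HepaRG liver cells are treated in duplicate for 48 h with chemicals in 0.5% DMSO, highest concentration 100 uM. Expression is read by qRT-PCR and analyzed in both directions against vehicle.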

Read-out in assay [12]: Forkhead box O3 (FOXO3), FOXO3 (gene 2309)
The experiment in a line: LTEA_HepaRG_FOXO3: Life Technologies and Expression Analysis (LTEA) Assay for Forkhead box O3 (FOXO3) using HepaRG (AID 2283459). The essentials:
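Differentiated human HepaRG cells in serum-free induction medium were exposed in duplicate for 48 h to eight half-log concentrations up to 100 uM in 0.5% DMSO. FOXO3 mRNA was quantified by qRT-PCR, normalized to ACTB, GAPDH and POLR2A, with bidirectional fitting versus DMSO.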

Read-out in assay [13]: ABC Transporter (ABCB1), ABCB1 (gene 5243)
The experiment in a line: LTEA_HepaRG_ABCB1: Life Technologies and Expression Analysis (LTEA) Assay for ABC Transporter (ABCB1) using HepaRG (AID 2283460). An outline of the steps:
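Differentiated human HepaRG cells, plated 48 h then switched to serum-free induction medium, were exposed in duplicate to eight half-log concentrations up to 100 uM in 0.5% DMSO for 48 h. ABCB1 mRNA was measured by TaqMan qRT-PCR, normalized to ACTB/GAPDH/POLR2A.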

Read-out in assay [14]: growth arrest and DNA damage 45 (GADD45B), GADD45B (gene 4616)
The experiment in a line: LTEA_HepaRG_GADD45B: Life Technologies and Expression Analysis (LTEA) Assay for growth arrest and DNA damage 45 (GADD45B) using HepaRG (AID 2283461). The essentials: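 qRT-PCR read-out (Fluidigm TaqMan, housekeeping-normalized) of mRNA change in human HepaRG cells after 48 h chemical exposure; 8-point curve, top 100 uM, half-log steps, 0.5% DMSO vehicle; gain or loss fitted relative to DMSO baseline.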

Read-out in assay [15]: ABC Transporter (ABCC3), ABCC3 (gene 8714)
The experiment in a line: LTEA_HepaRG_ABCC3: Life Technologies and Expression Analysis (LTEA) Assay for ABC Transporter (ABCC3) using HepaRG (AID 2283462). The essentials:
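qRT-PCR read-out of ABCC3 transcript, normalized to three housekeeping genes (ACTB, GAPDH, POLR2A), after 48 h chemical exposure of human HepaRG cells. Eight half-log concentrations, highest 100 uM, in 0.5% DMSO; gain or loss fitted relative to DMSO baseline.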

Read-out in assay [16]: ABC Transporter (ABCC2), ABCC2 (gene 1244)
The experiment in a line: LTEA_HepaRG_ABCC2: Life Technologies and Expression Analysis (LTEA) Assay for ABC Transporter (ABCC2) using HepaRG (AID 2283464). An outline of the steps: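 qRT-PCR (TaqMan, Fluidigm array) read-out of ABCC2 mRNA, normalized to three housekeeping genes. Differentiated HepaRG cells were treated 48 h in serum-free induction medium with 8-point half-log series from 100 uM in 0.5% DMSO; curves fitted bidirectionally relative to DMSO.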

Read-out in assay [17]: Broad substrate specificity ATP-binding cassette transporter ABCG2 (Homo sapiens) (UniProt Q9UNQ0)
The experiment in a line: LTEA_HepaRG_ABCG2: Life Technologies and Expression Analysis (LTEA) Assay for ABC Transporter (ABCG2) using HepaRG (AID 2283465). The essentials:
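Differentiated HepaRG cells in serum-free induction medium were exposed for 48 h, in duplicate, to eight half-log concentrations up to 100 uM in 0.5% DMSO. ABCG2 mRNA was measured by TaqMan qRT-PCR, normalized to ACTB, GAPDH and POLR2A, and fitted bidirectionally versus DMSO.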

Read-out in assay [18]: ATP-citrate lyase (ACLY), ACLY (gene 47)
The experiment in a line: LTEA_HepaRG_ACLY: Life Technologies and Expression Analysis (LTEA) Assay for ATP-citrate lyase (ACLY) using HepaRG (AID 2283466). The essentials: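 Differentiated human HepaRG cells in serum-free induction medium exposed 48 h, in duplicate, to eight half-log concentrations from 100 uM top in 0.5% DMSO; ACLY mRNA measured by qRT-PCR, normalized to ACTB, GAPDH, POLR2A, fitted bidirectionally versus DMSO.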

Read-out in assay [19]: ABC Transporter (ABCB11), ABCB11 (gene 8647)
The experiment in a line: LTEA_HepaRG_ABCB11: Life Technologies and Expression Analysis (LTEA) Assay for ABC Transporter (ABCB11) using HepaRG (AID 2283463). The essentials:
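Differentiated human HepaRG cells were exposed for 48 h in serum-free induction medium to eight half-log concentrations up to 100 uM in 0.5% DMSO. ABCB11 mRNA was quantified by qRT-PCR, normalized to ACTB, GAPDH and POLR2A, and fitted bidirectionally versus DMSO.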

Chain of Fatty acid synthase (Homo sapiens) (P49327 whole entry, looked up): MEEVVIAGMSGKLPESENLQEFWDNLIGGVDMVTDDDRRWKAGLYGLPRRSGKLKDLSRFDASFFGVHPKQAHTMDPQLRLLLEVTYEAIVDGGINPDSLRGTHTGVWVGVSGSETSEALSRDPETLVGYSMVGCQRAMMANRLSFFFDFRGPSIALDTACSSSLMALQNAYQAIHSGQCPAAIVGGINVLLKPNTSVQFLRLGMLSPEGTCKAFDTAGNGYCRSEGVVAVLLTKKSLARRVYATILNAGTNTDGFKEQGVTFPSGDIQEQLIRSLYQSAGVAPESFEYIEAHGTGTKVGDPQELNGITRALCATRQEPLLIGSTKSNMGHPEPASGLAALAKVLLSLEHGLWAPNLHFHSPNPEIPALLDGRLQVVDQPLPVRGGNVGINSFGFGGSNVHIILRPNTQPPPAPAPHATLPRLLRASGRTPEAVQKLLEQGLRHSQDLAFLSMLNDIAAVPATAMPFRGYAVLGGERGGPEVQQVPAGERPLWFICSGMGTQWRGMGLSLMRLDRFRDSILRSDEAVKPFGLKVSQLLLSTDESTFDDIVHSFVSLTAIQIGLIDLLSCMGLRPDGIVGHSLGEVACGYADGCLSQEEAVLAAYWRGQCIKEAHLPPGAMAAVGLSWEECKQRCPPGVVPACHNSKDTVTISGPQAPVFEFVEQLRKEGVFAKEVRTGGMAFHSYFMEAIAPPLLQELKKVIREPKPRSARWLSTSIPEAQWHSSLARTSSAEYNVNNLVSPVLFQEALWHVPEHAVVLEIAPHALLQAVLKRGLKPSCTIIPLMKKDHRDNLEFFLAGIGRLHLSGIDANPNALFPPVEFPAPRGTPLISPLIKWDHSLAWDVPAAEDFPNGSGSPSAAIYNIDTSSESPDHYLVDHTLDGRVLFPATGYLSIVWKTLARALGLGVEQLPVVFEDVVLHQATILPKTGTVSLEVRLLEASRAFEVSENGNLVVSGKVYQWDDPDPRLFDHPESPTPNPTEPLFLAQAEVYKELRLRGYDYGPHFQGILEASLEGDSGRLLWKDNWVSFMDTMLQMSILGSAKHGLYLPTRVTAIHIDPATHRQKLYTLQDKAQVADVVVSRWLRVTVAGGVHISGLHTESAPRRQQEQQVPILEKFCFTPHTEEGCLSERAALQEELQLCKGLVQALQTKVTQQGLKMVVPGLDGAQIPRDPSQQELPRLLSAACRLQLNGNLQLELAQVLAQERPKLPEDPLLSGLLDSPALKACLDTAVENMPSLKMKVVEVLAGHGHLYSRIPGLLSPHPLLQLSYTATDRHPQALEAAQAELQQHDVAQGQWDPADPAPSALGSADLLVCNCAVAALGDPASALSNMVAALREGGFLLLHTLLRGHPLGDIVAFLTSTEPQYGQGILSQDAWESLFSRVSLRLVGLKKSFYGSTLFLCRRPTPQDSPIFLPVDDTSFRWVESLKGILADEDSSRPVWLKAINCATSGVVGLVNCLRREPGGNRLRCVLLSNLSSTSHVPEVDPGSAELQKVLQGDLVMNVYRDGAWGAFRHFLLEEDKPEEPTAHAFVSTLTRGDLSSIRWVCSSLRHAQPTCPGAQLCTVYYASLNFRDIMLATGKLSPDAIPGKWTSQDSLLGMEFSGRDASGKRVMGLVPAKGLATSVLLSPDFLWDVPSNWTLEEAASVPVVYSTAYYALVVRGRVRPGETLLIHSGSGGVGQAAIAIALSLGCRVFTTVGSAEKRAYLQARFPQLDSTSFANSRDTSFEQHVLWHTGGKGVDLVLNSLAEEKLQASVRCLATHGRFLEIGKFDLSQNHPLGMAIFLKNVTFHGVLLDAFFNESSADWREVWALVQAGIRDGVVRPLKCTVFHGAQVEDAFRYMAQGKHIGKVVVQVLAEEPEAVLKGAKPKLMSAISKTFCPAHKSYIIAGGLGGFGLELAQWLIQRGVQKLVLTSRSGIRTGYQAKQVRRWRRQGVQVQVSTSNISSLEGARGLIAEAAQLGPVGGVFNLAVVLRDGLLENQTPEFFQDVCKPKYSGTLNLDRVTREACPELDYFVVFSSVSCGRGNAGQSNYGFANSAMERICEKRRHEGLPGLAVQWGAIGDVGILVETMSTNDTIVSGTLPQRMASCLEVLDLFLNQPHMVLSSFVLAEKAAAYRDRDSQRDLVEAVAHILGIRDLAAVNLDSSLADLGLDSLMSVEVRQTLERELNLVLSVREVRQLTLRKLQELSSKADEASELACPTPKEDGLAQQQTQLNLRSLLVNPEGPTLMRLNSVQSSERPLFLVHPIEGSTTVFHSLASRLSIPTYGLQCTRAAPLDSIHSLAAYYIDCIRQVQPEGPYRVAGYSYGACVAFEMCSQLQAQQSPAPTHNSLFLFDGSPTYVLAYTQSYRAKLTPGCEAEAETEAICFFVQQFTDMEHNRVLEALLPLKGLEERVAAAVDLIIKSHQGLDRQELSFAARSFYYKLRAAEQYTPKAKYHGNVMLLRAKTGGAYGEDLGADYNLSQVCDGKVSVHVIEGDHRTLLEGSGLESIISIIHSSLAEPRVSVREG
Chain of Broad substrate specificity ATP-binding cassette transporter ABCG2 (Homo sapiens) (Q9UNQ0 whole entry, looked up): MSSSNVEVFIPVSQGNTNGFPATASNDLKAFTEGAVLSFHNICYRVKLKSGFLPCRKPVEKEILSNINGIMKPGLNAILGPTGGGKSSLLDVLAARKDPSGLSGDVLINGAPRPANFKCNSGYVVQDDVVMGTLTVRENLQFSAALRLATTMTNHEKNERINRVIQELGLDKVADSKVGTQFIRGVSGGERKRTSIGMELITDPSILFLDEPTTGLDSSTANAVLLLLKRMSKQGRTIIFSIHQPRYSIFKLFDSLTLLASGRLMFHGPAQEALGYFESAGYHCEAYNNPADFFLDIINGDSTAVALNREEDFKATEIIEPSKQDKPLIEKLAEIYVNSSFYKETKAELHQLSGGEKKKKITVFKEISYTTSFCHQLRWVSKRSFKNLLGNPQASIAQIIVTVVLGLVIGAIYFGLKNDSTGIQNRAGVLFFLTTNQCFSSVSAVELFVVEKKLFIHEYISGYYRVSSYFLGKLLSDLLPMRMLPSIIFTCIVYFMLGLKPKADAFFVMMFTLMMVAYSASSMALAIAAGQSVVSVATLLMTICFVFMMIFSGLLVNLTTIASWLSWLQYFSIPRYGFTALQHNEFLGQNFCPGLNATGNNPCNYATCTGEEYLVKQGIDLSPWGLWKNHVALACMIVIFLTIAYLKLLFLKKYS

Consider `COCCOC[C@H](CC1(C(=O)NC2CCC(C(=O)O)CC2)CCCC1)C(=O)Oc1ccc2c(c1)CCC2` (stereo partly drawn), for which the outcome in assay [1], in assay [2], in [3], in assay [4], in assay [6] and in [7] was inactive. The compound was classed as inactive in assay [8], in assay [9], in [10], in [11], in assay [12] and in assay [13]. The compound was called inactive in assay [14], in [15], in assay [16], in [17] and in assay [18]. The AC50 in assay [5] was 204 nM (active).

On to `O=C(OCCCCCOC(=O)c1ccccc1)c1ccccc1`, for which the AC50 in [1] was 1080 nM (active); in assay [3], 2480 nM (active); in assay [5] it was 2780 nM (active); in assay [7], 503 nM (active); in assay [8], 1180 nM (active); in assay [9], 228 nM (active). In addition, the AC50 in assay [10] is 1190 nM (active); in assay [11] it was 2130 nM (active); in assay [12], 140 nM (active); in [13], 270 nM (active); in [15], 12700 nM (active); in assay [19], 572 nM (active). Also, the AC50 in assay [17] was 773 nM (active); in assay [18] it was 50000 nM (active). Also, the result in [2], in assay [4], in assay [6] and in [14] was inactive.

With `CC1(C)CC(N=C=O)CC(C)(CN=C=O)C1` (stereo not drawn), the outcome in assay [1], in assay [3], in assay [4], in assay [5], in [6] and in assay [7] was inactive. The call in assay [8], in assay [10], in assay [11], in assay [12], in assay [13] and in assay [14] was inactive. For the same compound, the result in [15], in assay [17] and in assay [18] was inactive. The values for the AC50 in [2] and in [19] were 69700 nM (active) and 50000 nM (active), respectively.

Usually AC50 stands for the concentration giving half of the maximal activity seen.
